# Screening data from PubChem BioAssay.
# Sampled rows, rich in hits. Any-hit rate of the full collection: about 17%.
# ATXN2 expr inh: Primary qHTS for Inhibitors of ATXN expression | HEK-293 ATXN2-luciferase reporter, luminescence, 24 h | Potency, µM (series often up to 57 µM), for inactives: at the highest dose activity change, negative = inhibition, usual class: inhibitors | 0.72% of 360,000 active | AID 1745845, 2022; further: on the % scale 0 is the no-effect control and ±100 the full control effect; nearly all actives have a fitted effect of over 55% in size
#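 qHTS (up to 57 uM final) was run with 24 h compound exposure of reporter cells at 37 °C. Each well was multiplexed: SteadyGlo luminescence measured ATXN2-luciferase expression after a fluorogenic Gly-Phe-AFC viability readout (25 uM final).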
# TGFb inhibitor: qHTS for Inhibitors of TGF-b; Potency, µM (titrated, usually from 46.1 µM), for inactives: at the top dose activity, negative = inhibition, usual class: inhibitors; 1.2% of 410,000 active; HepG2 CAGA-GFP TGF-b/SMAD3 reporter, GFP fluorescence, 18 h; TGF-beta stimulated, 500 pg/mL final; further: on the % scale 0 is the no-effect control and ±100 the full control effect; nearly all actives have a fitted effect of over 65% in size
#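 GFP signal (ex488/em500-530) from TGF-beta-stimulated HEPG2 CAGA-GFP cells, 500 pg/mL final, 18 h at 37 degrees C in DMEM plus 1% FBS, normalized to unstimulated and DMSO-stimulated controls.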
# ATXN viability: Viability Counterscreen for Primary qHTS for Inhibitors of ATXN expression; S2 cells (HEK-293 line with an ATXN2-luciferase reporter) viability, CellTiter-Fluor protease fluorescence, 24 h; Potency, µM (titrated, usually from 56.7 µM), actives largely listed as cytotoxic; 0.49% of 400,000 active; AID 651635, 2014; further: nearly all actives have a fitted effect of over 40% in size
# HepG2 viability: qHTS for Inhibitors of TGF-b: Cytotox Counterscreen; Potency, µM (series often up to 46.1 µM), inactives show at the top dose activity change, negative = cytotoxicity, usual class: cytotoxic; 0.76% of 410,000 active; HepG2 CAGA-GFP viability, ATP luminescence, 18 h
#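 HepG2 CAGA-GFP cells (1000/well, DMEM with 1% FBS) received compound, then TGF-beta at 500 pg/mL final, and were incubated 18 hours at 37 degrees C. Viability was read by CellTiter-Glo luminescence. Media-only wells were set as complete cell-killing and DMSO as no toxicity.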
# TDP1 cell noCPT: qHTS for Inhibitors of human tyrosyl-DNA phosphodiesterase 1 (TDP1): qHTS in cells in absence of CPT; DT40 Tdp1-/- hTDP1 cells, no CPT, ATP luminescence, 48 h; 15% of 420,000 active; Potency, µM (doses to about 46.2 µM), inactives show top-dose activity change, negative = growth inhibition, hits mostly inhibitors; further: on the % scale 0 is the no-effect control and ±100 the full control effect; nearly all actives have a fitted effect of over 55% in size
#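 Growth of hTDP1-complemented DT40 Tdp1-knockout cells is measured by ATP luminescence after at least 48 hr compound exposure at 37 °C, with DMSO substituting for the 20 nM CPT used in the parallel screen.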
# TDP1 cell CPT: qHTS for Inhibitors of human tyrosyl-DNA phosphodiesterase 1 (TDP1): qHTS in cells in presence of CPT; chicken DT40 Tdp1-/-;hTDP1 cells + 20 nM CPT, ATP luminescence, 48 h; Potency, µM (doses to about 46.2 µM), for inactives: at the highest dose activity change, negative = growth inhibition, hits mostly inhibitors; 12% of 420,000 active; AID 686979, 2013; further: on the % scale 0 is the no-effect control and ±100 the full control effect; nearly all actives have a fitted effect of over 55% in size
#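 Chicken DT40 Tdp1-/- cells stably complemented with human TDP1 were seeded at 400 cells/well in medium containing 20 nM camptothecin, exposed to pin-transferred compounds, and grown at 37 °C for at least 48 hr. Viability was read as ATP luminescence.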
# The depositor's hits bear a star; i = inactive; ? = inconclusive; / = no result shown; ! = a repeat was not active. The call rests on the fitted dose curve; in most records, active means well fitted curve in the direction sought with a large enough effect; inconclusive means small, poorly fitted or top-dose-only effect, or another doubt; inactive means no such curve, though single readings can be large; an effect the other way counts as inactive or inconclusive. Potency means the concentration at half of the fitted maximal effect.
SMILES,ATXN2 expr inh,TGFb inhibitor,ATXN viability,HepG2 viability,TDP1 cell noCPT,TDP1 cell CPT
CC(Sc1nnc2ccc3ccccc3n12)C(=O)Nc1ccc(Cl)cc1 (centres undefined),/,0.0%,/,1.0%,?,14.6µM*
Cc1ccc(NC(=O)C2CCCN(c3nnc(C)c4c(C)n(-c5ccccc5)nc34)C2)c(Cl)c1 (centres undefined),?,-4.5%,?,-30.4%,3.26µM*,4.11µM*
CCOC(=O)C1=C(c2ccccc2)NC(N)=NC1c1ccc(OCc2ccc(C(=O)OC)cc2)cc1 (centres undefined),25.1µM*,?,28.2µM*,-53.1%,13µM*,?
COc1ccccc1NC(=O)CN1CCCN(S(=O)(=O)c2ccc(Br)cc2)CC1,-27.7%,?,?,-35.0%,?,?
CCOc1ccc(CCNC(=O)CSCC(=O)Nc2ccc(OC)cc2)cc1OCC,/,0.9%,i,-27.7%,?,-5.8%
C[C@H](CO)N1C[C@H](C)[C@@H](CN(C)Cc2ccc3c(c2)OCO3)Oc2c(NS(C)(=O)=O)cccc2C1=O,6.1%,-3.4%,i,1.4%,-25.5%,-20.9%
COc1ccc(CC(C)Nc2ccccc2F)cc1 (centres undefined),1.8%,-2.1%,i,-1.2%,-23.6%,-6.7%
Cc1cc(/C=C2/NC(=O)N(c3ccccc3)C2=O)c(C)n1-c1cccnc1,/,27.8%,i,-6.0%,?,25.9µM*
CCOC(=O)c1ccc(NS(=O)(=O)c2c(C)n[nH]c2C)cc1,7.9%,8.5%,i,11.6%,2.3%,-20.6%
Cc1ccc(-n2nnnc2Sc2nc([N+](=O)[O-])nn2C)c(C)c1,-1.3%,?,i,-9.4%,?,16.4µM*
CCOc1ccccc1-c1nc(-c2ccc(NC(=O)c3ccc(Br)o3)cc2)no1,-17.0%,-0.3%,?,3.1%,?,23.1µM*
CC(C)(C)c1ccc(OCCC(=O)OCC(=O)NC2CCCCC2)cc1,5.2%,-6.5%,i,1.7%,-6.7%,-1.4%
N=c1c2c(-c3ccccc3)c(-c3ccccc3)n(Cc3ccco3)c2ncn1CCO,?,?,14.1µM*,-100.0%,6.51µM*,7.31µM*
CNC(=O)CSc1nc2cc(S(=O)(=O)Nc3ccc(OC)cc3)ccc2o1,-0.9%,-10.6%,i,-22.9%,-8.4%,-5.9%
Cc1cc(=O)[nH]c2sc(C(=O)N3c4ccccc4CC3C)c(N)c12 (centres undefined),-16.4%,-26.5%,i,-15.9%,-25.7%,?
CC(C)NCCCOc1ccc(Cl)cc1Br,-19.5%,-0.1%,?,-37.7%,?,18.4µM*
CCOc1ccc(NC(=O)c2oc3ccccc3c2NC(=O)c2ccc(OC)cc2OC)cc1,7.7%,27.9%,i,2.4%,18.4µM*,23.1µM*
Cc1ccc(Nc2nc(N)nc(CSC(=S)N3CCOCC3)n2)c(C)c1,67.9%,-17.9%,i,-2.2%,25.9µM*,?
CCOc1ccc(CC(=O)N2CCN=C2SC)cc1,1.4%,7.1%,i,-13.6%,-26.6%,-8.3%
COc1cccc(-c2nnc(SCC(=O)N3CCOCC3)o2)c1,23.0%,-1.6%,i,-0.1%,-23.1%,-20.0%
COc1cc(N(C(C)=O)c2ccc(O)c(C(=O)O)c2)c2ncccc2c1,/,3.5%,i,-0.4%,-21.4%,-5.4%
COc1ccccc1N1CCN(C(=O)C2CCCN(c3ncnc4c3nc3n4CCCCC3)C2)CC1 (centres undefined),-22.6%,-25.9%,i,-17.6%,16.4µM*,14.6µM*
CCc1ccc(NC(=O)NCc2ccc3c(c2)OCO3)cc1,-19.5%,-22.2%,?,-20.2%,3.5%,-2.3%
CC(=O)Nc1ccc(SCC(=O)Nc2oc(C)c3c(C)n[nH]c(=O)c23)cc1,-7.5%,-1.5%,i,-13.3%,1.8%,0.8%
COc1ccc(NC(=O)CN(C)C(=O)/C=C/c2ccc(OCc3ccccc3)cc2)cc1,-27.1%,-22.5%,i,-37.8%,?,-27.5%
SMILES,ATXN2 expr inh,TGFb inhibitor,ATXN viability,HepG2 viability,TDP1 cell noCPT,TDP1 cell CPT
COc1ccc2c(c1)[C@H]1[C@H](CO2)[C@H](c2ccccc2)[C@]2(C)C(=O)Nc3ccc(Cl)cc3C(=O)N12,-5.0%,-27.0%,i,-27.5%,?,18.4µM*
O=C(c1cccc(F)c1)N1CCN(C(=O)c2cc3nc(-c4ccco4)cc(C(F)(F)F)n3n2)CC1,-14.2%,3.0%,i,2.9%,14.6µM*,-23.7%
Cc1cc(C)c(C#N)c(SCC(=O)c2cc(C)n(CCc3ccccc3)c2C)n1,-2.1%,3.5%,i,-17.3%,18.4µM*,18.4µM*
CCCNC(=O)CSc1nnc(-c2ccc(F)cc2)o1,6.1%,13.9%,i,-15.3%,15.5%,-11.1%
Cc1cc(C(=O)N[C@H](c2ccccc2)[C@@]2(C)C[C@@H]2[C@@H](C)C(=O)Nc2ccc3ccccc3c2)no1,-16.8%,?,?,-13.8%,25.9µM*,?
CCc1noc(C)c1C(=O)Nc1nnc(CC(C)C)s1,-3.1%,-3.1%,i,-23.1%,-21.9%,5.0%
COc1c(Cl)cc(Cl)cc1C(=O)Nc1ccc(NC(=O)c2cccs2)cc1,?,-8.0%,?,-47.5%,16.4µM*,?
CC(=O)Nc1nc(-c2ccc([N+](=O)[O-])cc2)cs1,/,-3.5%,i,-20.2%,?,?
O=C(CCc1nc2sc3c(c2c(=O)[nH]1)CCCC3)Nc1cccc(Cl)c1,-25.2%,-0.4%,i,-0.2%,20.6µM*,?
Cc1ccc(O)c(C(=O)CC(=O)c2ccc(Cl)cc2)c1,-28.2%,?,?,-15.9%,5.8µM*,7.31µM*
COc1ccc(Cc2c(-c3ccc(C#N)cc3)nc3c4ccccc4ccn23)c(C)c1,5.6%,/,i,/,?,?
O=C(CSc1ccccc1C(=O)NCCCN1CCCC1=O)NCc1ccco1,10.2%,-27.1%,i,-17.7%,-36.5%,4.7%
O=C(c1cc(COc2ccc(F)cc2F)on1)N1C[C@H]2CC[C@H]1C2,28.3%,5.4%,i,-21.9%,?,?
O=C(c1cccc(N2CCNC2=O)c1)N1CCCC(Nc2cccc(F)c2)C1 (centres undefined),5.6%,-15.6%,i,-27.8%,-12.5%,-15.8%
CCN1CCN(C(=O)C2CCN(S(=O)(=O)c3ccc4c(c3)NC(=O)C(C)S4)CC2)CC1 (centres undefined),-5.0%,0.7%,i,-32.7%,15.7%,-12.5%
